HT1080 IDH1KD tx: qHTS for induction of synthetic lethality in tumor cells producing 2HG: qHTS for the HT-1080-IDH1KD cell line; 360,000 tested, 2% active; HT-1080 IDH1 knockdown viability, ATP luminescence, 48 h; Potency, µM (titrated, usually from 46.1 µM), usual class: cytotoxic; AID 686971, 2013
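Viability of IDH1-knockdown HT-1080 fibrosarcoma cells was assessed by CellTiter-Glo after 48 h at 37 °C with titrated compound; concentration-effect curves were classified by fit quality and response size.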
DT40 TDP1 CPT: qHTS for Inhibitors of human tyrosyl-DNA phosphodiesterase 1 (TDP1): qHTS in cells in presence of CPT; Potency, µM (top dose mostly 46.2 µM), most hits filed as inhibitors; chicken DT40 Tdp1-/-;hTDP1 cells + 20 nM CPT, ATP luminescence, 48 h; 420,000 tested, 12% active; also: nearly all actives have a fitted effect of over 55% in size
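Chicken DT40 Tdp1-/- cells stably complemented with human TDP1 were seeded at 400 cells/well in medium containing 20 nM camptothecin, exposed to pin-transferred compounds, and grown at 37 °C for at least 48 hr. Viability was read as ATP luminescence.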
TDP1 cell noCPT: qHTS for Inhibitors of human tyrosyl-DNA phosphodiesterase 1 (TDP1): qHTS in cells in absence of CPT; Potency, µM (titrated, usually from 46.2 µM), hits mostly inhibitors; DT40 Tdp1-/- hTDP1 cells, no CPT, ATP luminescence, 48 h; 420,000 tested, 15% active; AID 686978, 2013; also: nearly all actives have a fitted effect of over 55% in size
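Chicken DT40 Tdp1-/- cells stably complemented with human TDP1 were seeded at 400 cells/well with DMSO in place of 20 nM camptothecin. After compound pinning, cells grew at least 48 hr at 37 °C; viability read by CellTiter-Glo luminescence.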
HT1080-NT tox: qHTS for induction of synthetic lethality in tumor cells producing 2HG: qHTS for the HT-1080-NT fibrosarcoma cell line. HT-1080-NT fibrosarcoma viability, CellTiter-Glo ATP luminescence, 48 h. Potency, µM (doses to about 46.1 µM), usual class: cytotoxic. 360,000 tested, 1.6% active. AID 686970, 2013;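 also: NT is the 2HG producing partner of a matched IDH1 knockdown line; nearly all actives have a fitted effect of over 55% in size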
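HT-1080-NT; 750 cells/well; 5% FBS RPMI; 48 h compound, 37 degrees C; CellTiter-Glo luminescence; curve fitting and curve-class assignment.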
IL1B secr inh: qHTS for Inhibitors of Inflammasome Signaling: IL-1-beta AlphaLISA Primary Screen. AID 743279, 2014. 360,000 tested, 4.7% active. THP-1 LPS/ATP IL-1B secretion, AlphaLISA, 16 h; active compounds read low. activity change, % at 57.5 µM; in the data active = activity change below about -50%; inconclusive = mostly about -30% to -49%
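Secreted IL-1B measured by AlphaLISA bead assay after 16 h compound exposure of THP-1 cells; compounds (final up to 57.5 uM) added 1 h before LPS (250 ng/mL) and ATP (1.25 mM) stimulation; lower signal means less secretion.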
A number is an active result; 0 = inactive; ? = inconclusive; - = no result given; [ ] = dose if it differs, or a comment. Sampled rows, rich in hits. Any-hit rate of the full collection: about 19%. Unless noted, calls follow the shape of the dose curve; as a rule, active = well fitted curve in the direction sought with a large enough effect; inconclusive = small, poorly fitted or top-dose-only effect, or another doubt; inactive = no such curve, though single readings can be large; an effect the other way counts as inactive or inconclusive.

SMILES | HT1080 IDH1KD tx | DT40 TDP1 CPT | TDP1 cell noCPT | HT1080-NT tox | IL1B secr inh
Cc1cc(C)nc(/N=C(\N)Nc2ccc(CC(=O)OC(C)C)cc2)n1 | 0 | ? | 3.26µM | 0 | -98.9
COCC(=O)Nc1cc(C(=O)N2CCN(C3CCCC3)C(=O)C2)c2c(c1)nc(-c1ccncc1)n2C | - | 0[9.04 µM] | 0 | - | -
CCOc1ccc(C(=O)Nc2ccc(S(=O)(=O)N(Cc3ccccc3)c3ccccc3)cc2)cc1 | - | 5.8µM | 5.2µM | - | -
CCN=c1scc(-c2cccs2)n1/N=C/c1cc(OC)ccc1O | 0 | ? | 21µM | 0 | -62
CCCCOC(=O)Cn1c(=O)n(CC(=O)OCCCC)c2ccccc21 | 0[9.24 µM] | 0 | 0 | 0 | 0
COCCNC(=O)c1ccc2c(c1)N(Cc1cc(C)ccc1C)C(=O)c1ccccc1S2=O (stereo not given) | - | ? | 15µM | - | -
CC1CCN(c2ncnc3c2c(-c2ccccc2)cn3-c2ccc(Br)cc2)CC1 | - | 0 | 0 | - | -
Cc1nnc(NC(=O)CSCc2cc(=O)c3cc(Cl)ccc3[nH]2)s1 | - | 0 | 0 | - | -
O=C(NC1CCN(Cc2ccc(Cl)c(Cl)c2)CC1)c1ccccc1 | 0 | 21µM | ? | 0 | 0
COc1cc(C(C)=O)ccc1Oc1ncnc2c1cnn2-c1ccccc1 | 0 | ? | ? | 0 | 0
O=C(NCC1CC1)c1ccc(Nc2nc3ccc(Br)cc3[nH]2)cc1 | 0 | ? | ? | 0 | 0
Cc1ccc(OCc2nc3ccccc3n2Cc2ccccc2Cl)cc1 | - | 21µM | ? | - | -
CCOC(=O)C1(CC2CC2)CCN(C(=O)c2cc(OC)nc3ccccc23)CC1 | 0 | ? | ? | 0 | 0
Cc1ccc(C2(c3noc(CN(C)Cc4ccccn4)n3)CCCC2)cc1 | 0 | ? | 16.4µM | 0 | 0
Cc1cc(C)c(OCC(=O)N(Cc2ccc(N(C)C)cc2)Cc2ccco2)c(C)c1 | - | 11.6µM | 7.31µM | - | -
O=C(C[n+]1ccc(C(=O)NCCCO)cc1)c1cccc(Br)c1 | 0 | 0 | 0 | 0 | 0
O=C(Cn1c(=O)oc2cc(S(=O)(=O)N3CCCC3)ccc21)NCc1ccccn1 | 0 | 0 | 0 | 0 | 0
Cc1cccc(CNC(=O)c2cnn(-c3ncc4c(n3)-c3ccccc3CC4)c2C2CC2)n1 | - | 0[9.04 µM] | 0 | - | -
CCOc1ccc(OCCSc2nc(C)cc(=O)[nH]2)cc1 | 0 | 12µM | 21µM | 0 | 0
Cc1ccc2nc(NCCO)nc(-c3ccccc3)c2c1 | 0 | ? | 25.9µM | 0 | 0
Cc1ccc(F)cc1C(=O)N1CCCC(c2cc(C(=O)NCc3ccccc3)no2)C1 (stereo not given) | 0 | ? | ? | 0 | 0
NC(=O)c1cccc(Nc2nc(C(N)COCc3ccccc3)cs2)n1 (stereo not given) | 0 | 18.4µM | ? | 0 | 0
CCC(=O)N1CCN(c2ccc(NC(=O)c3ccc(Br)o3)cc2)CC1 | 0 | 0 | 0 | 0 | -56
CCOC(=O)c1ccc(NC(=O)CCc2c(C)nc3ncnn3c2C)cc1 | 0 | 0 | 0 | 0 | 0
COc1ccc(C(C)(NC(C)=O)c2nc(-c3ccc(F)c(Cl)c3)cs2)cc1 (stereo not given) | ? | 18µM | 23µM | ? | 0
SMILES | HT1080 IDH1KD tx | DT40 TDP1 CPT | TDP1 cell noCPT | HT1080-NT tox | IL1B secr inh
COc1ccc(NC(=O)C2=CC(c3ccc(OC)cc3)=NS(=O)(=O)N2C)cc1 | 0 | ? | 21µM | 0 | 0
C[C@@H]1CN([C@@H](C)CO)C(=O)c2cc(Br)cnc2O[C@@H]1CN(C)C(=O)CN(C)C | 0 | 0 | 0 | 0 | 0
CCOC(=O)c1c(-c2ccc(OC)cc2)nc2nonc2c1N | 0 | ? | 2.6µM | 0 | 0
NC(CCc1ccccc1)c1csc(Nc2ccc(C(=O)c3ccccc3)cc2)n1 (stereo not given) | ? | 16.4µM | 18.4µM | ? | ?
O=C(c1ccc(Cl)cc1)C(Cn1cncn1)C(Sc1ccccc1)c1ccccc1 (stereo not given) | ? | ? | ? | ? | -61
CCC(C)[C@H](NS(=O)(=O)c1ccc(C)cc1)C(=O)N1CCC(C(=O)N2CCC(C(N)=O)CC2)CC1 (stereo not given in full) | 0 | 0 | 0 | 0 | 0
COc1cc(/C=C/c2ccc3cccc([N+](=O)[O-])c3n2)ccc1OCC#N | 0 | 5.8µM | 3.66µM | 0 | 0
CCCCCCCCCC[n+]1cccc(C(=O)N(CC)CC)c1 | 0 | 8.2µM | 2.9µM | 0 | 0
Cc1cc(NC(=O)C(C)C)cc(-c2nc3ncccc3o2)c1O | - | ? | 13µM | - | -
CCOC(=O)N1CCN(S(=O)(=O)c2ccc(C)cc2)C1c1ccccc1 (stereo not given) | 0 | ? | ? | 0 | 0
CN(C)CCCCOc1ccc(F)cc1 | 0 | 0 | ? | 0 | 0
CCCN(C(=O)c1cc(C)ccc1C)c1c(N)n(Cc2ccccc2)c(=O)[nH]c1=O | 0 | 0 | 0 | 0 | 0
CC(OC(=O)c1ccc2c(c1)NC(=O)CS2)C(=O)c1ccc(F)cc1 (stereo not given) | 0 | 0 | 0 | 0 | -56
Cn1c(N)c(C(=O)CSc2nn(-c3ccccc3)c(=S)s2)c(=O)n(C)c1=O | 0 | ? | 16.4µM | 0 | 0

Source: PubChem BioAssay
